Screens as filed in PubChem.
A selection: hits, their analogues and other compounds. The true share with any hit is near 4.5%.
hcDAF-12 act: activators of H. contortus DAF-12 nuclear receptor; 1.4% of 370,000 active; activation, % at 6.8 µM; HEK293 hcDAF-12 lit1-tk-luc reporter, luminescence; 0% DMSO, 100% Δ7-dafachronic acid;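 active = activation above the mean of all tested compounds plus 3 SD, cut at about 5.5% in these data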;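 also: 100% = response to 3 µM Δ7-dafachronic acid high control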
DAX1 inh-1: DAX1 (NR0B1) inhibition, primary screen | inhibition, % at 6.8 µM | HEK293T StAR-luciferase reporter, SF-1/DAX-1 repression relief | 1.1% of 370,000 active;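 active = inhibition above the mean over all tested compounds plus 3 SD, cut at about 3.6% in these data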;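 also: 0% = DAX-1 cells with DMSO and 100% = cells lacking DAX-1 with DMSO; higher inhibition means more luminescence from relief of DAX-1 repression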
ssDAF12 agonist: S. stercoralis DAF-12 activation, primary screen; HEK293 ssDAF-12/GRIP1 lit1-tk-luc reporter, luminescence; % of 3 µM dafachronic acid response; activation, % at 6.8 µM; 1% of 370,000 active; AID 652126;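 active = activation above the mean over all tested compounds plus 3 SD, cut at about 0.9% in these data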;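 also: 0% = DMSO-only wells and 100% = 3 µM delta7-dafachronic acid wells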
GAA850 FXN act: frataxin GAA850 promoter activation. 0.56% of 360,000 active. HEK293 lucGAA850 FXN promoter luciferase reporter, 24 h; percent of 10 µM SAHA response. activation, % at 6 µM. AID 540364;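 active = activation above the average of all compounds screened plus 3 SD, cutoff fixed separately per campaign, cut at about 7.5% in these data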;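 also: 0% = DMSO wells and 100% = 10 µM SAHA wells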
hgDAF-12 ag: agonists of H. glycines DAF-12 nuclear receptor; activation, % at 6.8 µM; 1.8% of 370,000 active; HEK293 GAL4-hgDAF12 UAS-luciferase reporter, agonist luminescence; normalized to butyrate control;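 active = activation above a cutoff set at the mean of all screened compounds plus 3 SD, cut at about 10% in these data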;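 also: 0% = DMSO wells and 100% = sodium butyrate wells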
DAX1 inh-2: NR0B1 (DAX1) inhibition; HEK293 Gal4-DAX1 luciferase reporter, luminescence; P51843; AID 504766; 0.99% of 340,000 active; inhibition, % at 6.75 µM;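 active = inhibition above the mean over all tested compounds plus 3 SD, cut at about 4.2% in these data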;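 also: 0% = DAX1-transfected cells with DMSO and 100% = empty-vector control cells with DMSO; inhibition shows as a rise in luminescence from relieved DAX1 repression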
Target sequence (P51843 207-470 limits assumed): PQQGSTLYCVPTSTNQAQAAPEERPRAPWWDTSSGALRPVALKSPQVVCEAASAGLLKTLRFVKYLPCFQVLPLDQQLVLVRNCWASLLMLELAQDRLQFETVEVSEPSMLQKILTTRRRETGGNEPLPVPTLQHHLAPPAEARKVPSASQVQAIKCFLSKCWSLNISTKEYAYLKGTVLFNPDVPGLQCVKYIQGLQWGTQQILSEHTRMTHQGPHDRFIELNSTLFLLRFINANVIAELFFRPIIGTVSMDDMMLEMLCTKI
* = called active by the depositor; / = not tested or not shown; ! = not confirmed by another sample.

SMILES	hcDAF-12 act	DAX1 inh-1	ssDAF12 agonist	GAA850 FXN act	hgDAF-12 ag	DAX1 inh-2
O[C@H](COc1cccc(Br)c1)CN1CCC(C(O)(c2ccccc2)c2ccccc2)CC1	-2	-1	-2	/	0	/
CCOC(=O)CN1C(=O)N[C@@H](CCc2ccccc2)[C@@H](C(=O)OC)[C@H]1C	-1	0	-1	0	0	1
O=C(CC(Nc1ccccc1Cl)C(=O)OCC(=O)c1cccs1)c1ccccc1 (stereo unspecified)	0	0	-1	-4	1	3
CC(C)n1nnnc1C1c2ccccc2C(=O)N1CCOc1ccccc1 (stereo unspecified)	5	2	1	/	13*	/
O=c1[nH]c2ccc(S(=O)(=O)N3CCCC3)cc2o1	1	1	-1	/	-1	/
COCCNc1nc2cc(-c3ccc(F)cc3)sc2c(=O)n1C	-1	-1	-1	0	12*	/
NC(=O)c1c(NC(=O)Cn2nc(C(=O)O)c3ccccc3c2=O)sc2c1CCCC2	0	0	-1	-1	13*	3
O=C(NCc1ccc(F)cc1)c1ccncc1	-1	0	-1	-1	3	4.4*
C=CCCCCCCCC(=O)OC	1	1	-1	-2	2	-1
Cc1ccccc1-n1c(-c2ccoc2C)n[nH]c1=S	3	0	1.3*	2	2	-1
CC(C)C1=CC2C3C(C(C(C)C)=CC(=O)[C@@]3(C)O)C1C(=O)C2(C)O (stereo partly specified)	0	1	-1	/	-2	/
CC(C)C(=O)NC(=S)Nc1sc2c(c1C(N)=O)CCCC2	0	1	0	6	11*	0
CCC(=O)Nc1ccc(S(=O)(=O)Nc2ccccn2)cc1	5	1	1.4*	4	2	0
COc1ccc(CN2C(=O)C(CC(=O)NCCc3ccccn3)CC(C(=O)N3CCOCC3)=C2C)cc1 (stereo unspecified)	-1	0	-1	/	-1	/
CCC(CC)c1nnc(NC(=O)CC(C)c2ccccc2)s1 (stereo unspecified)	-1	0	-1	1	0	-2
O=C(O)CC(Cc1ccc(Br)cc1)C(=O)Nc1ccccc1 (stereo unspecified)	-1	0	-1	-1	2	2
CN(C(=O)c1cccc(NC(=O)c2ccco2)c1)c1ccccc1	0	0	-1	-1	-2	0
C=CCn1c(C)cc(C(=O)CSc2nnc(C3CC3)n2C2CC2)c1C	0	4.2*	0	3	3	0
O[C@@H]1CN(Cc2cccs2)[C@@H](c2ccc(Cl)cc2)C[C@H]1n1cc(-c2ccc(F)cc2)nn1	-1	0	-1	0	0	3
Cc1cccc(N2CCN(CC(O)COc3ccccc3)CC2)c1 (stereo unspecified)	-2	0	-2	4	3	4.8*
CCOc1ccc2oc(C(=O)NC3CC(C)(C)NC(C)(C)C3)c(C)c2c1	-1	0	-1	-2	-2	2
O=C(Nc1ccc(F)cc1)Nc1ccccc1F	3	1	-1	2	11*	0
O=C(Nc1ccccc1)Nc1ccccc1	1	3	-1	3	12*	3
COc1ccc(C(=O)NCCN2C(=O)S/C(=C\c3cccnc3)C2=O)cc1[N+](=O)[O-]	-1	-1	-1	5	0	-1
Cc1ccc(-c2csc(C(C#N)=C3CCCC3)n2)cc1	0	0	-1	4	2	-1
SMILES	hcDAF-12 act	DAX1 inh-1	ssDAF12 agonist	GAA850 FXN act	hgDAF-12 ag	DAX1 inh-2
O=C(N/N=C\c1cccc(OC(=O)c2ccco2)c1)c1ccc2c(c1)OCO2	2	3	0	5	12*	0
Cc1cc(-c2ccccc2)nc(N/N=C/c2ccc(O)cc2)n1	-1	3.9*	-1	2	3	-1
CCCCc1c(C)[nH]c2nc3ccccc3n2c1=O	1	0	-1	2	3	-1
COc1ccc(CNC(=O)c2ccc(Cl)c(NC3=NC4CS(=O)(=O)CC4S3)c2)cc1 (stereo unspecified)	-1	-1	-1	-1	11*	-1
OC(C#CCCN1CCCCC1)(c1ccccc1)C1CCCCC1 (stereo unspecified)	1	0	-1	-1	-2	5.0*
COc1cccc(-c2cc(C(=O)N3C(C)CCCC3C)no2)c1 (stereo unspecified)	5.9*	2	0	6	4	2
COC(=O)Nc1ccc(C)c(NC(=O)OC)c1	6.4*	0	-1	2	0	-1
